Experimental data published in the supplement of paper PMC6805474.

Tested on: Schistosoma mansoni schistosomula (LE)
Test: XTT viability relative to DMSO control; higher = more viable (less active)
Details: 72 h; 10 µM
Method: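 XTT/PMS was then added for a further 24 h (72 h total) and A450 was read. % viability = (sample - heat-killed control)/(DMSO control - heat-killed control) x 100, from duplicate wells in two independent experiments.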

Going from `Cc1nn(C)c(C)c1NS(=O)(=O)c1c(Cl)cc(-c2ccnc(N3CCNCC3)c2)cc1Cl` to `Cc1cccc(C(=O)Nc2ccnc(N(C)C3CCN(CC(C)C)CC3)c2)c1`, the XTT viability rises from 121% to 125%.

Going from `O=C1O[C@@H](CO)CN1c1cc(F)c(C2=CCN(Cc3ccccc3)CC2)c(F)c1` to `O=C1O[C@@H](COc2ccon2)CN1c1cc(F)c(C2=CCN(Cc3ccccc3)CC2)c(F)c1`, the XTT viability falls from 127% to 72.9%.

Compared with `CC1COC(Cn2cncn2)(c2ccc(Oc3ccc(Cl)cc3)cc2Cl)O1` (centres undefined), `CCc1nn(C)c(C(=O)NCc2ccc(Oc3ccc(C)cc3)cc2)c1Cl` is higher in XTT viability: 47.3% for the first, 72.8% for the second.

Going from `Nc1c2c(nc3sc4c(c13)CCCC4)CCCC2` to `Cc1nn(Cc2ccccc2)c(Cl)c1C(=O)NC1CCCCCC1`, the XTT viability falls from 89.4% to 87.9%.

Compared with `Cc1cc(C2=NOC(c3cc(Cl)c(F)c(Cl)c3)(C(F)(F)F)C2)ccc1C(=O)NCc1ccc2c(c1)C(C)(C)OB2O` (centres undefined), `CC1(C)OB(O)c2ccc(C3=NOC(c4cc(Cl)c(F)c(Cl)c4)(C(F)(F)F)C3)cc21` (centres undefined) is higher in XTT viability: 23.2% for the first, 33.5% for the second.

Compared with `CO/C=C(/C(=O)OC)c1ccccc1Oc1cc(Oc2ccccc2C#N)ncn1`, `CO/N=C(\C(=O)OC)c1ccccc1CO/N=C(\C)c1cccc(C(F)(F)F)c1` is higher in XTT viability: 79.5% for the first, 109% for the second.

Going from `CC(C)(C)C(O)C(Oc1ccc(-c2ccccc2)cc1)n1cncn1` (centres undefined) to `CO[C@@H]1CN(c2ccc(C#CC3(O)CN4CCC3CC4)c(Cc3ccccc3)n2)C[C@H]1O` (some centres undefined), the XTT viability falls from 106% to 90.7%.
